Screening results from PubChem.
Only a selection was taken, and hits are over-represented in it overall.
Tb PYK inh: T. brucei pyruvate kinase inhibition; Q57TT1; TbPYK enzyme, Kinase-Glo Plus ATP luminescence, 45 min; Potency, µM (top dose mostly 76.8 µM), inactives show at the highest dose activity, negative = inhibition, hits mostly inhibitors; hit rate 0.12% among 410,000; note: potency is the fitted concentration of half-maximal effect; % is set by controls: 0 for no effect and ±100 for the full control effect; nearly all actives have a fitted effect of over 50% in size
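Glycolytic pyruvate kinase of T. brucei was incubated with substrate, test compound and 130 uM ADP for 45 minutes at room temperature. Luminescent Kinase-Glo Plus signal was measured after 10 minutes.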
RE007 growth inh: less growth of the S. pombe RE007 Vpr strain | S. pombe RE007 Vpr strain, BacTiter-Glo ATP luminescence, 24 h | Potency, µM (series often up to 92.2 µM), without a hit: top-dose activity change, negative = less growth, actives largely listed as inhibitors | hit rate 0.21% among 360,000 | AID 651644; active = well fitted falling curve with a large enough effect; inconclusive = small, poorly fitted or top-dose-only effect; inactive = no such curve, though single readings can be large or run the other way; note: potency is the fitted concentration of half-maximal effect; % is set by controls: 0 for no effect and ±100 for the full control effect; nearly all actives have a fitted effect of over 50% in size
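Fission yeast strain RE007, carrying one chromosomally integrated HIV-1 vpr copy, was seeded at OD 0.01 in PMG+AL medium with 23 nL pinned compound. After 24 h at 30 °C and 99% humidity, viability was read by BacTiter-Glo luminescence.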
Cycloheximide cs: counter-screen hit for Shiga toxin inhibitors, cycloheximide | max response, % | cell reporter, cycloheximide protein synthesis inhibition counterscreen | AID 2314 | hit rate 12% among 300,000; in the data active = max response mostly above about 13%, no sharp cut-off; inactive = mostly below about 14%; note: read at 38.3 µM for the half of the compounds with a filed dose; 0% is about no effect
Shiga inhibitor: blocks Shiga toxin action in Vero cells. inhibition, % at 38.7 µM. Vero cells, Shiga toxin protein synthesis inhibition reporter. hit rate 9.2% among 290,000; in the data active = inhibition mostly above about 28%, no sharp cut-off; inactive = mostly below about 43%; note: 0% is about no effect
Giardia FBPA inh: blocks Giardia fructose-bisphosphate aldolase activity | hit rate 0.71% among 290,000 | purified Giardia FBPA | A8B2U2 | Potency, µM (series often up to 59.6 µM), without a hit: at the top dose activity, negative = inhibition, hits mostly inhibitors | AID 2451; note: potency is the fitted concentration of half-maximal effect; % is set by controls: 0 for no effect and ±100 for the full control effect; nearly all actives have a fitted effect of over 55% in size
Target sequence (A8B2U2 whole entry, looked up): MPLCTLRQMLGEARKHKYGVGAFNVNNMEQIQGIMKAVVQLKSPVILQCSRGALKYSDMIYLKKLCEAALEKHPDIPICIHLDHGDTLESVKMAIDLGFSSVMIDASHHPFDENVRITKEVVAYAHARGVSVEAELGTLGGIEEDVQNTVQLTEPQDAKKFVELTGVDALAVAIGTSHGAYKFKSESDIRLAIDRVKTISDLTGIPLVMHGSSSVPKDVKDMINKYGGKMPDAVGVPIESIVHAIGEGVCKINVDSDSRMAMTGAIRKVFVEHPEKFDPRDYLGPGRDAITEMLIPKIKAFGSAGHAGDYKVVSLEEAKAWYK
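Giardia FBPA (40 nM reagent) was preincubated 10 min at RT with compound (up to 57.5 uM final), then substrate plus GAPDH/TPI/NAD/arsenate coupling system with diaphorase/resazurin was added; resorufin fluorescence (525/598 nm) was read after 20 min.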
LmPK inhibitor: LmPK (Leishmania mexicana) enzyme inhibition. AID 1721. Potency, µM (highest dose often 57.5 µM), for the others: at the highest dose activity change, negative = inhibition, hits mostly inhibitors. Q27686. hit rate 0.37% among 290,000. purified LmPK, Kinase-Glo ATP luminescence, 1 h; note: potency is the fitted concentration of half-maximal effect; % is set by controls: 0 for no effect and ±100 for the full control effect
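0.1 nM LmPK, 0.5 mM PEP, 0.1 mM ADP; 50 mM imidazole pH 7.2, 7 mM MgCl2, 50 mM KCl; 1 h RT. Kinase-Glo luminescence readout, normalized to no-enzyme (full inhibition) and uninhibited wells.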
* marks the source's active call; other numbers are inactive results; i = inactive; ? = inconclusive; . = no result given; [ ] = dose if it differs, or a comment. Unless noted, calls come from the whole dose curve; as a rule, active = well fitted curve in the direction sought with a large enough effect; inconclusive = small, poorly fitted or top-dose-only effect, or another doubt; inactive = no such curve, though single readings can be large; an effect the other way counts as inactive or inconclusive.

SMILES	Tb PYK inh	RE007 growth inh	Cycloheximide cs	Shiga inhibitor	Giardia FBPA inh	LmPK inhibitor
O=C(CCn1nc(-c2ccc(Cl)cc2)ccc1=O)NCc1ccccn1	-1%	21%	-1	-2	0%	-3%
COc1ccc(-c2nc(N3CCN(S(=O)(=O)c4ccc(C)cc4)CC3)c3ccccc3n2)cc1	.	.	27*	73	.	.
Cn1c(/C=C/c2ccccc2[N+](=O)[O-])nc2ccccc2c1=O	-3%	-6%	9.2*	33	-1%	-4%
Cc1oc2cc(Br)c(O)c(Br)c2c1-c1ccccc1	0%	?	18*	59*	6%	2%
COc1ccccc1CN1CCC(CNC(=O)c2cnn(-c3ccc(Cl)cc3)c2C2CCN(C(=O)OC(C)(C)C)CC2)CC1	0%	.	.	.	.	.
COc1ccc(CCNC(=O)NC2CCCCC2)cc1	6%	30%	11	18	0%	-3%
Clc1cccc(Cl)c1CSc1cc2c(nn1)-c1ccccc1CC2	-6%	8%	-2	-26	0%	2%
COc1ccc(C2C(=O)N(C3CCC(C)CC3)CC(=O)N2C2CCCC2)cc1OC (centres undefined)	5%	.	.	.	.	.
CCOC(=O)c1cnc(-n2nc(C)cc2C)nc1NC	-5%	-2%	32*	29	?	5%
O=c1[nH]c2ccc(NCc3ccc(-c4cccc(Cl)c4)o3)cc2[nH]1	-3%	.	.	.	.	.
COc1ccc(OCc2cc(C(=O)N3CCCCCC3)no2)c(Cl)c1	-2%	3%	47*	68*	.	-12%
COc1ccccc1C(=O)OCc1cc(=O)n2nc(C(C)C)sc2n1	-12%	.	.	.	.	.
O=C(COc1cccnc1[N+](=O)[O-])c1ccc(Cl)s1	-17%	?	18*	29	?	3%
CCC(=O)c1ccc(O)cc1	-3%	4%	0	-7	15%	0%
CNC(=S)N1N=C2c3ccccc3CCC2C1c1ccccc1Cl (centres undefined)	-2%	4%	6	0	7%	-2%
O=C(NN=C(Cc1ccccc1)Cc1ccccc1)c1ccc(F)cc1	5%	-14%	36*	77*	8%	-3%
C/C(CC(=O)Nc1cccc2c1CCCC2)=N\NC(=O)c1ccccc1N	4%	-13%	31*	116*	-4%	2%
O=C(N/N=C/C1CC=CCC1)c1cc(Br)ccc1O (centres undefined)	-8%	-1%	31*	9	15%	-3%
Cc1sc(NC(=O)c2sc3nc4c(C)cccc4cc3c2N)c(C#N)c1C	-13%	-4%	19*	37*	?	-3%
Cn1cnnc1SCC(=O)c1ccc2c(c1)OCO2	-5%	4%	-2	-5	7%	-7%
COc1ccc(-c2nc3ccc(Cl)cn3c2Nc2ccc(C)cc2)cc1	4%	.	.	.	.	.
Cc1ccc(-c2cc(N)n(Cc3ccc(Cl)cc3)n2)cc1	-15%	-20%	22	33	-1%	1%
O=C(Nc1nccs1)c1cc2c(s1)-c1ccccc1OC2	0%	-9%	21*	71*	4%	8%
CCOC(=O)c1cccc(COC(=O)c2cccc(-c3nnc(-c4ccccc4)o3)c2)c1	-8%	-23%	46*	78*	2%	-2%
Fc1ccccc1N=C1NN=C(c2ccccc2)CS1	-2%	-17%	53*	138*	0%	-3%
SMILES	Tb PYK inh	RE007 growth inh	Cycloheximide cs	Shiga inhibitor	Giardia FBPA inh	LmPK inhibitor
CC(C)c1ccc(/C=C/C(=O)NC(=S)Nc2ccc(CN3CCOCC3)cc2)cc1	3%	?	15*	12	1%	5%
Cc1nnc(SCC(=O)O)s1	-4%	26%	-2	2	2%	-4%
CCOc1ccc(S(=O)(=O)N/N=C2/CC(c3ccccc3)Oc3ccccc32)cc1 (centres undefined)	-7%	?	30*	32	-1%	1%
COc1ccc(O[C@H]2C=C[C@@H](c3ccccc3)O[C@H]2COC(=O)CC/C(C)=N\OC[C@@H](C)[C@H](OCc2ccccc2)C(C)C)cc1	.	.	.	.	0%[12.9 µM]	.
CCCCS(=O)(=O)Nc1ccc2c(c1)ncn2C1CCCCC1	3%	3%	20	-14	0%	-8%
NC(=S)Cc1nc(-c2ccccc2)cs1	-9%	6%	6	-6	2%	4%
Cc1nc2c3cccnc3nn2c(C)c1CCC(=O)NCc1ccccc1Cl	2%	.	.	.	.	.
N/C(=N\OC(=O)C1CCCCC1)c1ccc(Cl)cc1	-2%	-18%	28*	46	.	-5%
COC(=O)c1c(-c2ccc(OC)cc2)sc2ccc(N3CCOCC3)cc12	3%	-11%	.	.	.	.
C/C(=N\NC(=O)c1c(-c2ccccc2Cl)noc1C)c1cccc(NC(=O)C(C)C)c1	-1%	-3%	-2	-2	9%	1%
COc1cccc(C=Nc2ccccc2C#N)c1O	-14%	-12%	-2	-2	6%	14µM*
Cc1nc(C(=O)NNC(=O)c2cccc(Cl)c2)c(C(F)(F)F)o1	0%	9%	-1	-3	?	2%
C=CCOCC/C=C1/c2ccccc2C(OC)C1C (centres undefined)	.	.	.	.	2%[12.9 µM]	.
O=C(CSCc1ccccc1)Nc1ccc(F)cc1F	-1%	-17%	21*	49*	-1%	2%
O=C(NNc1nc2ccc(F)cc2s1)c1cccc(F)c1	-31%	14%	42*	85*	8%	2%
Cc1cc(-c2ccc(C(C)C)c(S(=O)(=O)Nc3ccccn3)c2)on1	3%	1%	29*	24*	?	3%
O=C(Nc1ccc(O)cc1)C1CCCO1 (centres undefined)	2%	1%	-2	8	-2%	8%
CCCCN(CC)CCCNC(=O)c1nn(-c2ccc(OC)cc2)c(=O)c2c1c1ccccc1n2C	-1%	.	.	.	.	.
O=C(Nc1ncccc1Cl)c1cccc(F)c1	2%	16%	-5	1	0%	0%
CCOc1ccc(C=C2SC(=O)N(CCN)C2=O)cc1	.	.	-18	-17	0%	.
CCc1cc(C(=O)O)c(NC(=O)/C=C/c2ccc(OC)c(OC)c2)s1	0%	-5%	-3	-9	1%	1%
c1cc(Nc2cccc3nccnc23)c2nccnc2c1	-5%	?	-2	-9	0%	-4%
CC(C)Oc1ccc(C(=O)N2CC(=O)Nc3ccc(F)cc3C2c2ccc(F)cc2)cc1 (centres undefined)	-5%	.	.	.	.	.
Cc1ccc(C(=O)CNc2ccc(Cl)cc2)cc1	-7%	-8%	42*	86*	3%	-6%
CCN1CCN(C2=C(NS(=O)(=O)c3ccccc3)C(=O)c3ccccc3C2=O)CC1	-8%	-29%	12*	15	.	0%
